Compounds without any hit were thinned out: in the full panel of roughly 83,000, 20% have a hit.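 Step 1: grow cells in 96-well plates. Step 2: add test compound at a single concentration. Step 3: incubate 48 h. Step 4: record percent growth.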 A number with no mark means an inactive call. Calls of active or inactive are those of the source. The calls were made as follows: active = growth percent below 10; inactive = the rest.
Experiments:
Assay in all cases: NCI-60 one-dose screen, 48 h (100 = growth as untreated, 0 = no growth, -100 = all killed)
Conditions in all cases: 10 µM unless noted
[1] = tested on: NCI-H23 lung
[2] = tested on: NCI-H322M lung
[3] = tested on: HOP-62 NSCLC
[4] = tested on: NCI-H460 lung
[5] = tested on: HOP-92 NSCLC
[6] = tested on: NCI-H522 lung
[7] = tested on: A549/ATCC NSCLC
[8] = tested on: 786-0 renal
[9] = tested on: COLO 205 colon
[10] = tested on: DU-145 prostate
[11] = tested on: K-562 leukemia
[12] = tested on: MDA-MB-231 breast
[13] = tested on: RXF 393 renal
[14] = tested on: SF-268 CNS
[15] = tested on: SF-295 CNS
[16] = tested on: SF-539 CNS
[17] = tested on: UACC-257 melanoma
[18] = tested on: M14 melanoma
[19] = tested on: HCT-15 colon
[20] = tested on: MALME-3M melanoma

O=C(Nc1ccc(-c2nc3cc4ccccc4cc3[nH]2)cc1)c1cccc(Br)c1
growth [1]: 54.1% | growth [2]: 41.3% | growth [3]: 49.9% | growth [4]: 6.74% (active) | growth [5]: 72.6% | growth [6]: 16.3% | growth [7]: 27% | growth [8]: 17.6% | growth [9]: 34.6% | growth [10]: 46.4% | growth [11]: 26.7% | growth [12]: 69.2% | growth [13]: 29% | growth [14]: 37% | growth [15]: -36.3% (active) | growth [16]: 30.8% | growth [17]: 42.3% | growth [18]: 34.2% | growth [19]: 22.3%

O=C(c1ccccc1)N(C(=S)NCCc1ccc(Cl)cc1)c1ccccc1
growth [1]: 95.5% | growth [2]: 103% | growth [3]: 103% | growth [4]: 107% | growth [5]: 75.2% | growth [6]: 92.5% | growth [7]: 97.2% | growth [8]: 92.4% | growth [9]: 139% | growth [10]: 79.7% | growth [11]: 58.1% | growth [12]: 112% | growth [14]: 96.2% | growth [15]: 113% | growth [16]: 104% | growth [17]: 95.8% | growth [18]: 101% | growth [19]: 86.2%

CCOc1c(Br)cc(C2C(C(=O)OC)=CN(C)C=C2C(=O)OC)cc1OC
growth [1]: 98% | growth [2]: 76.3% | growth [3]: 84.6% | growth [4]: 48.3% | growth [5]: 39.2% | growth [6]: 75.9% | growth [7]: 85.9% | growth [8]: 58.3% | growth [9]: -88.1% (active) | growth [10]: 91.4% | growth [11]: 8.68% (active) | growth [12]: 49.4% | growth [13]: 64.2% | growth [14]: 68.1% | growth [15]: 24% | growth [16]: 94.2% | growth [19]: 41%

Cc1ccc(S(=O)c2ccc([N+](=O)[O-])c3nonc23)cc1 (stereo not drawn)
growth [1]: 102% | growth [2]: 110% | growth [3]: 112% | growth [4]: 99.5% | growth [5]: 109% | growth [6]: -60.1% (active) | growth [7]: 101% | growth [8]: 102% | growth [9]: -39.7% (active) | growth [10]: 112% | growth [11]: 38.9% | growth [20]: 81.2% | growth [13]: 111% | growth [14]: 105% | growth [15]: 119% | growth [16]: 106% | growth [17]: 100% | growth [18]: 104% | growth [19]: 66.5%

N#C/C(=C\c1c(-c2ccccc2)[nH]c2ccccc12)S(=O)(=O)c1ccccc1
growth [1]: 40.7% | growth [2]: 60% | growth [3]: 39.2% | growth [4]: 16.1% | growth [5]: 53% | growth [6]: 54.9% | growth [7]: 45.5% | growth [8]: 51.3% | growth [9]: 12.8% | growth [10]: 21.2% | growth [11]: 17.5% | growth [20]: 76.5% | growth [12]: 47.2% | growth [14]: 53% | growth [15]: 25.7% | growth [16]: -20.1% (active) | growth [17]: 73.8% | growth [18]: 42.8% | growth [19]: 44.1%

N[C@@H](CC/[N+]([O-])=N/O)C(=O)O
growth [1]: 97.2% | growth [2]: 103% | growth [3]: 101% | growth [4]: 97.9% | growth [5]: 107% | growth [6]: 95.7% | growth [7]: 102% | growth [8]: 104% | growth [9]: 104% | growth [10]: 97.8% | growth [20]: 101% | growth [12]: 102% | growth [14]: 95.9% | growth [15]: 110% | growth [16]: 95% | growth [17]: 112% | growth [18]: 102% | growth [19]: 104%

COc1ccc(C2c3ccc4ccccc4c3Oc3ncn(CCCn4ccnc4)c(=N)c32)cc1OC (stereo not drawn)
growth [1]: 60.6% | growth [2]: 49.8% | growth [3]: 73.4% | growth [4]: 55.8% | growth [5]: 24.3% | growth [6]: 72.6% | growth [7]: 55.3% | growth [8]: 68.4% | growth [9]: 53.4% | growth [10]: 79% | growth [11]: 15.6% | growth [12]: 69.2% | growth [13]: 73.2% | growth [14]: 89.5% | growth [15]: -7.39% (active) | growth [16]: 67.8% | growth [17]: 72.4% | growth [18]: 49.6% | growth [19]: 68.5%

CC1=CCC(OC(=O)C(C)(C)CCC(O)(C(=O)OC2(C(C)C)CCC3(C)OC3C2)C(C)C)(C(C)C)CC1 (stereo not drawn)
growth [1]: -73.2% (active) | growth [2]: -93% (active) | growth [3]: -66.7% (active) | growth [4]: -84.2% (active) | growth [5]: -71.7% (active) | growth [6]: -76.3% (active) | growth [7]: -82.8% (active) | growth [8]: -90.5% (active) | growth [9]: -61.5% (active) | growth [10]: -95.8% (active) | growth [20]: -84.1% (active) | growth [12]: -63.1% (active) | growth [13]: -91.2% (active) | growth [14]: -74.5% (active) | growth [15]: -92.2% (active) | growth [16]: -97.3% (active) | growth [17]: -57.6% (active) | growth [18]: -81% (active) | growth [19]: -59.8% (active)
